{"source": "PubChem BioAssay (NCATS)", "note": "Inconclusive results are not listed. The source made the active and inactive calls. Calls come from the whole dose curve; as a rule, active = well fitted curve in the direction sought with a large enough effect; inconclusive = small, poorly fitted or top-dose-only effect, or another doubt; inactive = no such curve, though single readings can be large; an effect the other way counts as inactive or inconclusive. % is set by controls: 0 for no effect and ±100 for the full control effect.", "data": [{"test_system": "WaGa", "experiment": "qHTS assay to identify novel small-molecules to repurpose for Merkel cell carcinoma treatment (AID 1296009); note: nearly all actives have a fitted effect of over 60% in size; note: potency is the fitted concentration of half-maximal effect", "conditions": "MCC and control cell lines, CellTiter-Glo viability, 72 h; series mostly up to 46 µM; activity change, negative = cytotoxicity: at the top concentration", "method_in_brief": "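72 hr, 37 degree celsius; NPC 8-pt / MIPE 11-pt dose response; compound pinned in DMSO; CellTiter-Glo, 10 min RT, luminescence; normalized to no-cell and DMSO controls.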", "values": [{"smiles": "COc1ccc(C2C(=O)c3ccccc3C2=O)cc1", "activity change, negative = cytotoxicity": "17.2% (inactive)"}, {"smiles": "Cc1c(N(C)CS(=O)(=O)O)c(=O)n(-c2ccccc2)n1C", "activity change, negative = cytotoxicity": "3.62% (inactive)"}, {"smiles": "OC[C@H]1O[C@H](O[C@]2(CCl)O[C@H](CCl)[C@@H](O)[C@@H]2O)[C@H](O)[C@@H](O)[C@H]1Cl", "activity change, negative = cytotoxicity": "-11.4% (inactive)"}, {"smiles": "C[C@H](CCC(=O)O)[C@H]1CC[C@H]2[C@@H]3C(=O)C[C@@H]4CC(=O)CC[C@]4(C)[C@H]3CC(=O)[C@]12C", "activity change, negative = cytotoxicity": "9.03% (inactive)"}, {"smiles": "Cc1cc(O)c(C(C)C)cc1Cl", "activity change, negative = cytotoxicity": "12% (inactive)"}, {"smiles": "O=C1c2ccccc2C(=O)C1c1ccccc1", "activity change, negative = cytotoxicity": "6.08% (inactive)"}, {"smiles": "Cc1ncc(CSSCc2cnc(C)c(O)c2CO)c(CO)c1O", "activity change, negative = cytotoxicity": "-11.7% (inactive)"}, {"smiles": "NC[C@H]1O[C@H](O[C@H]2[C@H](O)[C@@H](O[C@H]3O[C@H](CO)[C@@H](O)[C@H](N)[C@H]3O)[C@H](N)C[C@@H]2N)[C@H](N)[C@@H](O)[C@@H]1O", "activity change, negative = cytotoxicity": "7.86% [at 16.1 µM] (inactive)"}, {"smiles": "Cc1ccc(Nc2c(F)cccc2Cl)c(CC(=O)O)c1", "activity change, negative = cytotoxicity": "13.7% (inactive)"}, {"smiles": "CC(=O)O[C@]1(C(C)=O)CC[C@H]2[C@@H]3C[C@H](C)C4=CC(=O)CC[C@]4(C)[C@H]3CC[C@@]21C", "activity change, negative = cytotoxicity": "2.42% (inactive)"}, {"smiles": "CC(=O)OCC(=O)[C@@]1(O)[C@H](C)C[C@H]2[C@@H]3CCC4=CC(=O)C=C[C@]4(C)[C@@]3(F)[C@@H](O)C[C@@]21C", "activity change, negative = cytotoxicity": "4.76% (inactive)"}, {"smiles": "CC(=O)N(O)CCCCCNC(=O)CCC(=O)N(O)CCCCCNC(=O)CCC(=O)N(O)CCCCCN", "Potency": "10.6 µM (active)"}, {"smiles": "CN1[C@@H]2CC[C@H]1CC(OC(=O)c1c[nH]c3ccccc13)C2", "note": "(stereo not given in full)", "activity change, negative = cytotoxicity": "11.1% (inactive)"}, {"smiles": "CC(O)(P(=O)(O)O)P(=O)(O)O", "activity change, negative = cytotoxicity": "9.84% (inactive)"}, {"smiles": "Cc1c(C(C)C)c(=O)n(-c2ccccc2)n1C", "activity change, negative = cytotoxicity": "-7.68% (inactive)"}, {"smiles": "CCCCC(=O)O[C@]1(C(=O)CO)CC[C@H]2[C@@H]3CCC4=CC(=O)CC[C@]4(C)[C@H]3[C@@H](O)C[C@@]21C", "activity change, negative = cytotoxicity": "3.84% (inactive)"}, {"smiles": "O=c1[nH]c(=O)n([C@H]2CCCO2)cc1F", "activity change, negative = cytotoxicity": "-31.8% (inactive)"}, {"smiles": "COC(=O)CCc1ccc(OCC(O)CNC(C)C)cc1", "note": "(stereo not given)", "activity change, negative = cytotoxicity": "9.42% (inactive)"}, {"smiles": "Cc1cc2c(cc1CC(=O)c1sccc1S(=O)(=O)Nc1onc(C)c1Cl)OCO2", "activity change, negative = cytotoxicity": "-5.42% (inactive)"}, {"smiles": "CC(C)(C)NC(=O)[C@@H]1CN(Cc2cccnc2)CCN1C[C@@H](O)C[C@@H](Cc1ccccc1)C(=O)N[C@H]1c2ccccc2C[C@H]1O", "activity change, negative = cytotoxicity": "3.85% (inactive)"}, {"smiles": "CCCCS(=O)(=O)N[C@@H](Cc1ccc(OCCCCC2CCNCC2)cc1)C(=O)O", "activity change, negative = cytotoxicity": "4.94% (inactive)"}, {"smiles": "Cc1onc(-c2c(Cl)cccc2Cl)c1C(=O)N[C@@H]1C(=O)N2[C@@H]1SC(C)(C)[C@@H]2C(=O)O", "activity change, negative = cytotoxicity": "-1.17% (inactive)"}, {"smiles": "CN1CCN(C(c2ccccc2)c2ccccc2)CC1", "activity change, negative = cytotoxicity": "1.38% (inactive)"}, {"smiles": "O=C(O)CNC(=O)c1ccccc1", "activity change, negative = cytotoxicity": "13.6% (inactive)"}, {"smiles": "COC(=O)[C@@H]1CC2=CC(=O)CC[C@]2(C)[C@@]23O[C@@H]2C[C@@]2(C)[C@@H](CC[C@@]24CCC(=O)O4)[C@H]13", "activity change, negative = cytotoxicity": "-7.38% (inactive)"}, {"smiles": "NC(CS)C(=O)O", "note": "(stereo not given)", "activity change, negative = cytotoxicity": "-6.43% (inactive)"}, {"smiles": "CN(C)CCOc1ccccc1Cc1ccccc1", "activity change, negative = cytotoxicity": "2.22% (inactive)"}, {"smiles": "CCOC(=O)OC(C)OC1=C(C(=O)Nc2ccccn2)N(C)S(=O)(=O)c2ccccc21", "note": "(stereo not given)", "activity change, negative = cytotoxicity": "17.6% (inactive)"}, {"smiles": "N[C@H](Cc1c[nH]c2ccccc12)C(=O)O", "activity change, negative = cytotoxicity": "8.55% (inactive)"}, {"smiles": "C[C@H](O)C(=O)Nc1c(I)c(C(=O)NC(CO)CO)c(I)c(C(=O)NC(CO)CO)c1I", "activity change, negative = cytotoxicity": "14.4% (inactive)"}, {"smiles": "CC(C)COC(=O)c1ccc(N)cc1", "activity change, negative = cytotoxicity": "5.14% (inactive)"}, {"smiles": "CC1(C)O[C@@H]2[C@@H](CO[C@@]3(COS(N)(=O)=O)OC(C)(C)O[C@@H]23)O1", "activity change, negative = cytotoxicity": "12.2% (inactive)"}, {"smiles": "CCN(CCCCOC(=O)c1ccc(OC)c(OC)c1)C(C)Cc1ccc(OC)cc1", "note": "(stereo not given)", "activity change, negative = cytotoxicity": "-19.3% (inactive)"}, {"smiles": "CN=C(NC#N)Nc1ccc(C2=NNC(=O)CC2C)cc1", "note": "(stereo not given)", "activity change, negative = cytotoxicity": "5.62% (inactive)"}, {"smiles": "Cc1nc2n(c(=O)c1CCN1CCC(c3noc4cc(F)ccc34)CC1)CCC[C@H]2O", "activity change, negative = cytotoxicity": "8.18% [at 16.1 µM] (inactive)"}]}, {"test_system": "C33A", "experiment": "Primary qHTS to identify gynecologic anti-cancer compounds using libraries of approved drugs and bioactive compounds (AID 1345084); note: nearly all actives have a fitted effect of over 55% in size", "conditions": "Gynecologic cancer cell panel viability, ATPlite luminescence, 48 h; series mostly up to 57.5 µM; activity change, negative = cytotoxicity: at the top concentration", "method_in_brief": "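Cell viability after 48 h drug treatment, ATPlite luminescence readout; five doses.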", "values": [{"smiles": "COc1ccc(C2C(=O)c3ccccc3C2=O)cc1", "activity change, negative = cytotoxicity": "4.56% (inactive)"}, {"smiles": "Cc1c(N(C)CS(=O)(=O)O)c(=O)n(-c2ccccc2)n1C", "activity change, negative = cytotoxicity": "12.1% (inactive)"}, {"smiles": "OC[C@H]1O[C@H](O[C@]2(CCl)O[C@H](CCl)[C@@H](O)[C@@H]2O)[C@H](O)[C@@H](O)[C@H]1Cl", "Potency": "inactive"}, {"smiles": "C[C@H](CCC(=O)O)[C@H]1CC[C@H]2[C@@H]3C(=O)C[C@@H]4CC(=O)CC[C@]4(C)[C@H]3CC(=O)[C@]12C", "activity change, negative = cytotoxicity": "-0.352% (inactive)"}, {"smiles": "Cc1cc(O)c(C(C)C)cc1Cl", "activity change, negative = cytotoxicity": "3.95% (inactive)"}, {"smiles": "O=C1c2ccccc2C(=O)C1c1ccccc1", "activity change, negative = cytotoxicity": "6.5% (inactive)"}, {"smiles": "Cc1ncc(CSSCc2cnc(C)c(O)c2CO)c(CO)c1O", "activity change, negative = cytotoxicity": "-2.41% (inactive)"}, {"smiles": "NC[C@H]1O[C@H](O[C@H]2[C@H](O)[C@@H](O[C@H]3O[C@H](CO)[C@@H](O)[C@H](N)[C@H]3O)[C@H](N)C[C@@H]2N)[C@H](N)[C@@H](O)[C@@H]1O", "activity change, negative = cytotoxicity": "-0.594% [at 25.3 µM] (inactive)"}, {"smiles": "Cc1ccc(Nc2c(F)cccc2Cl)c(CC(=O)O)c1", "Potency": "inactive"}, {"smiles": "CC(=O)O[C@]1(C(C)=O)CC[C@H]2[C@@H]3C[C@H](C)C4=CC(=O)CC[C@]4(C)[C@H]3CC[C@@]21C", "activity change, negative = cytotoxicity": "0.725% (inactive)"}, {"smiles": "CC(=O)OCC(=O)[C@@]1(O)[C@H](C)C[C@H]2[C@@H]3CCC4=CC(=O)C=C[C@]4(C)[C@@]3(F)[C@@H](O)C[C@@]21C", "Potency": "inactive"}, {"smiles": "CN1[C@@H]2CC[C@H]1CC(OC(=O)c1c[nH]c3ccccc13)C2", "note": "(stereo not given in full)", "Potency": "inactive"}, {"smiles": "CC(O)(P(=O)(O)O)P(=O)(O)O", "activity change, negative = cytotoxicity": "0.984% (inactive)"}, {"smiles": "Cc1c(C(C)C)c(=O)n(-c2ccccc2)n1C", "activity change, negative = cytotoxicity": "-2.04% (inactive)"}, {"smiles": "CCCCC(=O)O[C@]1(C(=O)CO)CC[C@H]2[C@@H]3CCC4=CC(=O)CC[C@]4(C)[C@H]3[C@@H](O)C[C@@]21C", "activity change, negative = cytotoxicity": "1% (inactive)"}, {"smiles": "O=c1[nH]c(=O)n([C@H]2CCCO2)cc1F", "Potency": "inactive"}, {"smiles": "COC(=O)CCc1ccc(OCC(O)CNC(C)C)cc1", "note": "(stereo not given)", "Potency": "inactive"}, {"smiles": "Cc1cc2c(cc1CC(=O)c1sccc1S(=O)(=O)Nc1onc(C)c1Cl)OCO2", "Potency": "inactive"}, {"smiles": "CC(C)(C)NC(=O)[C@@H]1CN(Cc2cccnc2)CCN1C[C@@H](O)C[C@@H](Cc1ccccc1)C(=O)N[C@H]1c2ccccc2C[C@H]1O", "Potency": "inactive"}, {"smiles": "CCCCS(=O)(=O)N[C@@H](Cc1ccc(OCCCCC2CCNCC2)cc1)C(=O)O", "Potency": "inactive"}, {"smiles": "Cc1onc(-c2c(Cl)cccc2Cl)c1C(=O)N[C@@H]1C(=O)N2[C@@H]1SC(C)(C)[C@@H]2C(=O)O", "Potency": "inactive"}, {"smiles": "CN1CCN(C(c2ccccc2)c2ccccc2)CC1", "Potency": "inactive"}, {"smiles": "O=C(O)CNC(=O)c1ccccc1", "activity change, negative = cytotoxicity": "7.13% (inactive)"}, {"smiles": "COC(=O)[C@@H]1CC2=CC(=O)CC[C@]2(C)[C@@]23O[C@@H]2C[C@@]2(C)[C@@H](CC[C@@]24CCC(=O)O4)[C@H]13", "activity change, negative = cytotoxicity": "9.59% (inactive)"}, {"smiles": "NC(CS)C(=O)O", "note": "(stereo not given)", "activity change, negative = cytotoxicity": "4.38% (inactive)"}, {"smiles": "CN(C)CCOc1ccccc1Cc1ccccc1", "activity change, negative = cytotoxicity": "-0.433% (inactive)"}, {"smiles": "CCOC(=O)OC(C)OC1=C(C(=O)Nc2ccccn2)N(C)S(=O)(=O)c2ccccc21", "note": "(stereo not given)", "activity change, negative = cytotoxicity": "4.14% (inactive)"}, {"smiles": "N[C@H](Cc1c[nH]c2ccccc12)C(=O)O", "activity change, negative = cytotoxicity": "-0.032% (inactive)"}, {"smiles": "C[C@H](O)C(=O)Nc1c(I)c(C(=O)NC(CO)CO)c(I)c(C(=O)NC(CO)CO)c1I", "activity change, negative = cytotoxicity": "15.2% (inactive)"}, {"smiles": "CC(C)COC(=O)c1ccc(N)cc1", "activity change, negative = cytotoxicity": "-0.58% (inactive)"}, {"smiles": "Cc1ccc(C(=O)C(C)CN2CCCCC2)cc1", "note": "(stereo not given)", "Potency": "inactive"}, {"smiles": "CC1(C)O[C@@H]2[C@@H](CO[C@@]3(COS(N)(=O)=O)OC(C)(C)O[C@@H]23)O1", "activity change, negative = cytotoxicity": "1.12% (inactive)"}, {"smiles": "CCN(CCCCOC(=O)c1ccc(OC)c(OC)c1)C(C)Cc1ccc(OC)cc1", "note": "(stereo not given)", "activity change, negative = cytotoxicity": "-4.29% (inactive)"}, {"smiles": "CN=C(NC#N)Nc1ccc(C2=NNC(=O)CC2C)cc1", "note": "(stereo not given)", "activity change, negative = cytotoxicity": "-4.55% (inactive)"}, {"smiles": "Cc1nc2n(c(=O)c1CCN1CCC(c3noc4cc(F)ccc34)CC1)CCC[C@H]2O", "Potency": "inactive"}]}]}
